# Compounds without any hit were thinned out: in the full panel of roughly 83,000, 20% have a hit.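 Cells were grown in 96-well plates and exposed to the test compound at a single concentration for 48 hours; results are reported as percent growth, with values below 10 considered active.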 Activity calls are given as the source filed them.
# System: HCT-15 colon
# Test: NCI-60 one-dose screen, 48 h (100 = growth as untreated, 0 = no growth, -100 = all killed)
# Conditions: 10 µM unless noted
row,SMILES,growth
1,C=C(C=O)[C@@H]1CC[C@]2(C)[C@H](CC=C3[C@H]4[C@@H](C)[C@H](C)CC[C@]4(C(=O)OC)CC[C@]32C)[C@@]1(C)CCC#N,-55% (active)
2,COc1ccc([C@@H]2c3[nH]c4ccccc4c3C[C@H]3C(=O)N(C4CCN(CC5CCCCC5)CC4)CC(=O)N23)c(OC)c1,56.5% (inactive)
3,c1ccc(C(c2nc3ncncc3[nH]2)N2CSc3nc4ncncc4n3C2)cc1 (stereo unspecified),80.4% (inactive)
4,Cc1occc1-c1nc2s/c(=C/c3ccc(-c4cc(C(F)(F)F)ccc4Cl)o3)c(=O)n2n1,104% (inactive)
5,CNCc1cccc2c1OCCCCCCC(C)(O)CC(C)(C)S(=O)(=O)c1ccc(cc1)-c1cnc(N)c(n1)C(=O)N2 (stereo unspecified),-20.6% (active)
6,CS(=O)(=O)c1ncc(-c2ccccc2)cn1,89.1% (inactive)
7,CCOC(=O)c1c(N)c(C#N)cn1-c1cc(OC)c(OC)c(OC)c1,106% (inactive)
8,CCCCCc1ccc(S(=O)(=O)Nc2cc(-c3csc(NC(=O)CN4CCN(C)CC4)n3)ccc2OC)cc1,-58.9% (active)
9,Cc1nc2ncc(-c3ccc4ncnc(NCc5ccccc5)c4c3)cc2[nH]1,103% (inactive)
10,C=C(C=O)[C@@H]1CC[C@]2(COC(C)=O)CC[C@]3(C)C(CC[C@@H]4[C@@]5(C)CC[C@H](OC(C)=O)C(C)(C)[C@@H]5CC[C@]43C)[C@@H]12 (stereo partly specified),-42.7% (active)
11,Cc1ccc(S(=O)(=O)N(CC[C@@H]2C[C@H]2c2cc3ccccc3o2)S(=O)(=O)c2ccc(C)cc2)cc1,94.5% (inactive)
12,COC(=O)c1ccc(NC2=C/C(=N/S(=O)(=O)c3ccc(C(=O)O)cc3)c3ccccc3C2=O)cc1,61.7% (inactive)
13,O=C(CCn1c[n+](CC(=O)c2ccc(F)cc2)c2ccccc21)Nc1cccc2cccnc12,106% (inactive)
14,CC1(C)CC[C@]2(C(=O)O)CC[C@]3(C)C(=CC[C@@H]4[C@@]5(C)CC/C(=N\OCCC#N)C(C)(C)[C@@H]5CC[C@]43C)[C@@H]2C1,106% (inactive)
15,COc1ccc([C@@H]2[C@@H](O)C(=O)N2c2cc(OC)c(OC)c(OC)c2)cc1F,7.95% (active)
16,CCOC(=O)c1c(Nc2ccccc2)nn2c(-c3ccccc3)ccnc12,63.3% (inactive)

row,SMILES,growth
1,Cc1cc(C)c2sc(=O)n(Cc3nnc(SCCC(=O)O)o3)c2n1,99.6% (inactive)
2,C=CCn1c(SCC(=O)Nc2ccc(C(=O)/C=C/c3cccc([N+](=O)[O-])c3)cc2)nnc1-c1c[nH]c2ccccc12,91.7% (inactive)
3,Cc1ccc(NC(=O)N[C@@H](Cc2cc(F)cc(F)c2)C(=O)NC2C(=O)N3C[C@H](O)C[C@H]3C(=O)N3CCCC[C@H]3C(=O)N[C@@H](CO)C(=O)N3C[C@H](C)C[C@H]3C(=O)O[C@H]2C)c(F)c1 (stereo partly specified),106% (inactive)
4,C#C[C@]1(O)CC[C@H]2[C@@H]3CC=C4c5sc(-c6ccc7c(c6)OCO7)nc5CC[C@]4(C)[C@H]3CC[C@@]21C,10.5% (inactive)
5,CCCCCc1ccc(S(=O)(=O)Nc2cccc(-c3csc(NC(=O)CN4CCN(C)CC4)n3)c2)cc1,11.7% (inactive)
6,CCCn1cnc2c(c1=N)C(c1ccc(F)cc1)c1sc3c(CC)cccc3c1O2 (stereo unspecified),12.6% (inactive)
7,O=C(NCCn1ccnc1)c1ccc(-c2nc3ccc4[nH]ncc4c3c3c2CCCC3)cc1,97.5% (inactive)
8,COc1cccc(O)c1/C=C(/C)c1ccc2c(OC)cccc2[o+]1,95.1% (inactive)
9,NS(=O)(=O)c1ccc(-n2cc(CN3CCCCC3)nn2)cc1,107% (inactive)
10,O=S(=O)(NCCNc1nccc(-n2cnc3ccccc32)n1)c1ccc(Cl)cc1,96.6% (inactive)
11,COC(=O)C1(C)CCC[C@]2(C)[C@H]3C[C@H]4C(C(C)C)=C[C@]3(CC[C@@H]12)[C@H]1[C@@H]4[C@@H](OC(=O)c2ccco2)CC[C@@H]1OC(=O)c1ccco1 (stereo partly specified),107% (inactive)
12,CCCn1cnc2c(c1=N)C(c1ccc(OC)cc1)c1sc3c(C)cccc3c1O2 (stereo unspecified),14.6% (inactive)
13,COc1cc(-c2nn(C(C)(C)C)cc2-c2ccnc(NCCCNS(=O)(=O)c3cccc(F)c3)n2)ccc1Cl,63.7% (inactive)
14,CC1(C)CC[C@]2(CN)CC[C@]3(C)C(=CC[C@@H]4[C@@]5(C)CCCNC(C)(C)[C@@H]5CC[C@]43C)[C@H]2C1,71.7% (inactive)
15,NC(=O)c1cccc(C#CCNC[C@H]2C[C@@H](n3ccc4c(Cl)ncnc43)[C@H](O)[C@@H]2O)c1,107% (inactive)

# Source: PubChem BioAssay (NCI)
